# Experimental data as given in patent publication US20230313203, “FLUOROARABINO NUCLEIC ACID (FANA) […] THAT BIND SARS-2 RECEPTOR BINDING DOMAIN AND BLOCK BINDING TO THE ACE2 […] RECEPTOR” (University of Maryland, College Park, published 2023).
# Potency and affinity values are given separately.
# Target: SARS-CoV-2 spike receptor binding domain (Wuhan) (SARS-CoV-2, UniProt P0DTC2 P0DTC2:319-541)
# Experiment: inhibition
# Conditions: XNA; first 20 nt DNA, rest FANA (SEQ ID NO 3)
sequence,measurement,value
AAAAGGTAGTGCTGAATTCGUCGAACUAAUCCGAAUUGAUGGCAUAAAAAGCAUGUUUAGUUCGCUAUCCAGUUGGCCU,binding signal,~3 fold weaker
